Reference: PubChem BioAssay
Inconclusive results are not listed. The list shows a part of the results. Calls of active or inactive are those of the source. Cut-off read from the data, not from the text of the source, unless noted: active = binding response below about 72% or above about 130%; inactive = in between.

Key:
[1] = rapamycin-like changes in RPL19A-GFP expression – cell-based, S. cerevisiae, multiplex flow cytometry, primary screen (AID 1862; in the data active = percent of DMSO control GFP below about 86%;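 note: lower values mimic rapamycin by blocking the RPL19A rise seen in DMSO cells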); conditions: S. cerevisiae RPL19A-GFP strain, flow cytometry fluorescence, 3 h; at 10 µM; stronger effect = lower value
[2] = TOR pathway GLN3 branch reporter MEP2-GFP changes – S. cerevisiae, multiplex flow cytometry, primary screen (AID 1867;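 active = GFP response, as percent of the DMSO control, above the screen-wide mean plus 3 SD, about 139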;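 note: median GFP channel fluorescence of barcode-gated MEP2-GFP cells measured by flow cytometry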); conditions: S. cerevisiae MEP2-GFP strain, 3 h, at 10 µM, stronger effect = higher value, 100% means same as DMSO wells
[3] = TOR pathway RTG branch CIT2 reporter changes – S. cerevisiae, GFP fusion, multiplex flow cytometry, primary screen (AID 1870;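 active = percent response above a set limit, the screen-wide mean plus 3 SD, cut at about 130% in these data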;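 note: barcoded CIT2-GFP strain pooled with four other GFP strains with rapamycin as positive control; median GFP fluorescence per well over plate mean of DMSO wells so 100% = DMSO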); conditions: S. cerevisiae CIT2-GFP expression, 3 h, at 10 µM, stronger effect = higher value
[4] = TOR pathway LAP4-GFP level changes – S. cerevisiae, multiplex flow cytometry, primary screen (AID 1873;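 active = GFP signal, as percent of the solvent control, above the screen mean plus 3 SD, about 149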); conditions: S. cerevisiae LAP4-GFP expression, 3 h, at 10 µM, stronger effect = higher value
[5] = yeast AGP1-GFP level changes, GLN3 branch – cell-based, multiplex flow cytometry, S. cerevisiae, primary screen (AID 1887;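 active = GFP signal above the screen-wide mean plus 3 SD, that is over about 124.5% of the solvent control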;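 note: AGP1-GFP fusion strain of S. cerevisiae within a five-strain barcoded multiplex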); conditions: 3 h, at 10 µM, stronger effect = higher value
[6] = hit retest on RPL19A-GFP reporter strain – cell-based, S. cerevisiae, flow cytometry, cherry picks, mother/daughter gates, confirmation (AID 2270;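 active = GFP response below 50% of the DMSO control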); conditions: 3 h, at 10 µM, stronger effect = lower value, 100 = same GFP as DMSO wells
[7] = yeast TOR pathway reporter LAP4-GFP change – cell-based, cherry picks, flow cytometry, mother/daughter gates, confirmation (AID 2271;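 active = GFP response above 150% of the DMSO control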;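 note: ratio of sample to DMSO plate mean so 100% equals DMSO level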); conditions: S. cerevisiae LAP4-GFP strain, 3 h, at 10 µM, stronger effect = higher value, 100 means same as DMSO control
[8] = TOR pathway reporter MEP2-GFP, retest of hits – S. cerevisiae, flow cytometry GFP, cherry picks, confirmation (AID 2272;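 active = GFP response above 150% of the DMSO control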;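 note: ratio of well signal to plate DMSO mean so 100% equals DMSO level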); conditions: S. cerevisiae MEP2-GFP strain, 3 h, at 10 µM, stronger effect = higher value
[9] = TOR pathway CIT2 reporter hit retest – S. cerevisiae, GFP fusion, cherry picks, mother/daughter gates, confirmation (AID 2274;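 active = GFP response above 150% of the DMSO level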); conditions: S. cerevisiae CIT2-GFP strain, flow cytometry, 3 h, at 10 µM, stronger effect = higher value
[10] = reduced mouse 2C T cell binding to pMHC/ICAM-1 vesicles – MLPCN validation set, flow cytometry, LFA-1/ICAM-1 modulator project, pilot screen (AID 2523;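 active = response below a set limit, under 55% cells CD8-positive and vesicle-bound, and CD8 cells' 90th-percentile brightness under 279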;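 for vesicle binding response: mean PE anti-B7-1 fluorescence of CD8+ cells relative to row control; 100% = QL9-loaded vesicles with DMSO vehicle in the same plate row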); conditions: 2C mouse CD8+ T cells, at 7 µM, stronger effect = lower value; double positive events: measured here: CD8+/vesicle+ event percentage
[11] = interference with biotin-avidin bead interaction – biochemical, flow cytometry, bead-based, counter-screen for RGS protein interaction modulators (AID 1783;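 active = inhibition above 50%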;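 note: median green fluorescence of gated singlet beads compared with DMSO control wells; 0% = DMSO wells and 100% = complete loss of bead fluorescence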); conditions: streptavidin beads, fluorescein-biotin binding; at 10 µM, stronger effect = higher value
[12] = molecular target: Guanine nucleotide-binding protein G(o) subunit alpha (Homo sapiens) (UniProt P09471); assay: retest of RGS8-Galphao interaction hits – biochemical, multiplexed bead flow cytometry, single concentration, confirmation (AID 1836); conditions: bead-based flow cytometry RGS8-Galphao binding, fluorescence; at 10 µM; actives lie on both sides;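 note: Galphao activated as GDP AlF4 complex before binding bead RGS8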
Guanine nucleotide-binding protein G(o) subunit alpha (Homo sapiens), sequence (P09471 whole entry, looked up): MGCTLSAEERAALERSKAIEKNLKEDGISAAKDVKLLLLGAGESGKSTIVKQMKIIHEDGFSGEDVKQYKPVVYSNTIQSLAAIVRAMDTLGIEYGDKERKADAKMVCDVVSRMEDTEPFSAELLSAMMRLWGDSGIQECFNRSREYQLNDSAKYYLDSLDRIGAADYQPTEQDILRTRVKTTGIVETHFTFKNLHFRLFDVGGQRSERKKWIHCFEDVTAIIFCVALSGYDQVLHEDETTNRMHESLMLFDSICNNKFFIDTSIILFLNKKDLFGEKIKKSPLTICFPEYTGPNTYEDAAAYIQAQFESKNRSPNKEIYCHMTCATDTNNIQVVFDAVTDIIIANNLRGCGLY

[13] = molecular target: Guanine nucleotide-binding protein G(o) subunit alpha (Homo sapiens) (UniProt P09471); assay: retest of RGS7-Galphao interaction hits – biochemical, multiplexed bead flow cytometry, single concentration, confirmation (AID 1837; in the data active = response below about 75% or above about 130%; inactive = in between;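 note: fluorescent Galphao activated with GDP and aluminum fluoride binding bead-coupled RGS7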); conditions: bead-based flow cytometry RGS7-Galphao binding; at 10 µM; actives lie on both sides
[14] = molecular target: Regulator of G-protein signaling 16 (Homo sapiens) + Guanine nucleotide-binding protein G(o) subunit alpha (Homo sapiens) (UniProt O15492+P09471); assay: RGS16 and Galphao interaction regulators – biochemical, single concentration, multiplexed bead flow cytometry, confirmation (AID 1838; in the data active = response below about 74% or above about 130%; inactive = in between;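 note: Galphao activated as the GDP aluminium fluoride complex binding bead-coupled RGS16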); conditions: bead-based flow cytometry, at 10 µM, actives lie on both sides
Regulator of G-protein signaling 16 (Homo sapiens) + Guanine nucleotide-binding protein G(o) subunit alpha (Homo sapiens), sequence (O15492 whole entry, looked up): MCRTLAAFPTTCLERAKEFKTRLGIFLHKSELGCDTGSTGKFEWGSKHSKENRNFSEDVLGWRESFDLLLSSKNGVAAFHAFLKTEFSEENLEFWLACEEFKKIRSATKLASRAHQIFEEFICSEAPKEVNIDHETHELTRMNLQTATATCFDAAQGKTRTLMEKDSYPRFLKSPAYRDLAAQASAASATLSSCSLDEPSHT
Regulator of G-protein signaling 16 (Homo sapiens) + Guanine nucleotide-binding protein G(o) subunit alpha (Homo sapiens), sequence (P09471 whole entry, looked up): as the sequence (P09471 whole entry, looked up) above

[15] = molecular target: Guanine nucleotide-binding protein G(o) subunit alpha (Homo sapiens) (UniProt P09471); assay: RGS4 and Galphao interaction regulators – biochemical, single concentration, multiplexed bead flow cytometry, confirmation (AID 1840; in the data active = binding response below about 74% or above about 130%; inactive = in between); conditions: at 10 µM, actives lie on both sides
[16] = molecular target: Guanine nucleotide-binding protein G(o) subunit alpha (Homo sapiens) + Regulator of G-protein signaling 19 (Homo sapiens) (UniProt P09471+P49795); assay: RGS19 interaction with Gαo, hit retest – biochemical, single point, multiplexed bead flow cytometry, confirmation (AID 1841; in the data active = response below about 50% or above about 160%; inactive = in between;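 note: 100% = no compound control and 0% = blank background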); conditions: bead-based flow cytometry RGS19-Galphao binding; at 10 µM; actives lie on both sides
Guanine nucleotide-binding protein G(o) subunit alpha (Homo sapiens) + Regulator of G-protein signaling 19 (Homo sapiens), sequence (P09471 whole entry, looked up): as above
Guanine nucleotide-binding protein G(o) subunit alpha (Homo sapiens) + Regulator of G-protein signaling 19 (Homo sapiens), sequence (P49795 whole entry, looked up): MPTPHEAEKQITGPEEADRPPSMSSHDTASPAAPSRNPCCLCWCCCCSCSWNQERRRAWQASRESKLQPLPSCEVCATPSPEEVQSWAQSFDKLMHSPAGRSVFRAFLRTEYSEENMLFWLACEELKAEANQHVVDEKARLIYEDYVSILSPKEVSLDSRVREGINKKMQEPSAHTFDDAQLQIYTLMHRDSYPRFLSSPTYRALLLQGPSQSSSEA

[17] = molecular target: Regulator of G-protein signaling 16 (Homo sapiens) (UniProt O15492); assay: small molecules altering RGS protein interactions with GNAO1 – biochemical, multiplexed beads, flow cytometry, RGS4/7/8/16/19, primary screen (AID 1504); conditions: multiplexed bead flow cytometry, measured here: RGS16 interaction, at 10 µM;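 note: fluorescently labeled Galpha-o bound to GDP with aluminium fluoride binding biotinylated RGS beads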
[18] = molecular target: Regulator of G-protein signaling 19 (Homo sapiens) (UniProt P49795); assay: as above; conditions: multiplexed bead flow cytometry, measured here: RGS19 interaction, at 10 µM
[19] = molecular target: Regulator of G-protein signaling 7 (Homo sapiens) (UniProt P49802); assay: as above; conditions: multiplexed bead flow cytometry, measured here: RGS7 interaction, at 10 µM
[20] = molecular target: Regulator of G-protein signaling 8 (Homo sapiens) (UniProt P57771); assay: as above; conditions: multiplexed bead flow cytometry, measured here: RGS8 interaction, at 10 µM
[21] = measured here: daughter cell gate
[22] = measured here: mother cell gate
[23] = measured here: daughter cell gate response
[24] = measured here: mother cell gate response

O=c1cc(-c2ccccc2)oc2cc(OCc3ccccc3)cc(O)c12
percent of DMSO control GFP [1]: 91.7% (inactive) | GFP response vs DMSO [2]: 140% (active) | percent response of DMSO control [3]: 108% (inactive) | GFP response vs DMSO [4]: 84.2% (inactive) | GFP response, % of DMSO [5]: 85.9% (inactive) | GFP response vs DMSO [6]: 98.2% (inactive) | GFP response vs DMSO [6, 21]: 98.6% | GFP response vs DMSO [6, 22]: 98.7% | GFP response relative to DMSO [7]: 99.2% (inactive) | GFP response relative to DMSO [7, 23]: 97.6% | GFP response relative to DMSO [7, 24]: 99.3% | GFP response vs DMSO [8]: 100% (inactive) | GFP response, % of DMSO [9]: 104% (inactive) | GFP response, % of DMSO [9, 21]: 105% | GFP response, % of DMSO [9, 22]: 103% | double positive events [10]: 62.5% | vesicle binding response [10]: 139% (inactive)

Cc1c(Br)cc(C(=O)N2CCCCCC2)c(C)c1C
inhibition [11]: -0.3% (inactive) | binding response (% of control) [12]: 102% (inactive) | response (percent of control binding) [13]: 102% (inactive) | response (% of control binding) [14]: 102% (inactive) | binding response (% of control) [15]: 102% (inactive) | response (percent of control binding) [16]: 104% (inactive)

Cc1cc(C)n(CC(O)CN(c2ccccc2)S(=O)(=O)c2ccc3ccccc3c2)n1 (stereo not given)
RGS16–Galpha-o binding response [17]: -6.51% | RGS19–Galpha-o binding response [18]: 163% | RGS7–Galpha-o binding response [19]: 1.45% | RGS8–Galpha-o binding response [20]: 15% | inhibition [11]: 1.1% (inactive) | binding response (% of control) [12]: 101% (inactive) | response (percent of control binding) [13]: 104% (inactive) | response (% of control binding) [14]: 103% (inactive) | binding response (% of control) [15]: 104% (inactive) | response (percent of control binding) [16]: 98.9% (inactive)

CC(=O)c1ccc(CCCCCCCCCC(=O)O)s1
percent of DMSO control GFP [1]: 98.6% (inactive) | GFP response vs DMSO [2]: 97.4% (inactive) | percent response of DMSO control [3]: 66.4% (inactive) | GFP response vs DMSO [4]: 174% (active) | GFP response, % of DMSO [5]: 86.2% (inactive) | GFP response vs DMSO [6]: 99% (inactive) | GFP response vs DMSO [6, 21]: 96.7% | GFP response vs DMSO [6, 22]: 98.5% | GFP response relative to DMSO [7]: 108% (inactive) | GFP response relative to DMSO [7, 23]: 111% | GFP response relative to DMSO [7, 24]: 113% | GFP response vs DMSO [8]: 100% (inactive) | GFP response, % of DMSO [9]: 99.1% (inactive) | GFP response, % of DMSO [9, 21]: 93.2% | GFP response, % of DMSO [9, 22]: 101% | double positive events [10]: 60% | vesicle binding response [10]: 207% (inactive)
